# Measured values: PubChem BioAssay (NCATS)
# Inconclusive results are not listed. Calls of active or inactive are those of the source. Calls follow the shape of the dose curve; as a rule, active = well fitted cell-killing curve with a large enough effect; inconclusive = small, poorly fitted or top-dose-only effect, or effect the other way; inactive = no such curve, though single readings can be large or run the other way.
# Assay: Quantitative High-Throughput drug screen in 47 multiple myeloma cell lines against the NCATS MIPE library collection: MMM1_PLB cell viability assay (AID 1918976); also: nearly all actives have a fitted effect of over 35% in size
# Settings: MMM1 myeloma cells viability, CellTiter-Glo, 48 h; series mostly up to 45.8 µM
# Outline: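 500 cells/well; MIPE 4.0 drugs pin-transferred; 48 h, 37C, 5% CO2. CellTiter-Glo, 5 min RT, luminescence. Controls: DMSO 100%, media 0%.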
# Potency is read from the fitted curve at half-maximal effect.
row,SMILES,Potency
1,NC(=O)C1CCCc2c1[nH]c1ccc(Cl)cc21 (centres undefined),3.32 µM (active)
2,Nc1ncnc2nc(-c3ccc(N4CCOCC4)nc3)cc(-c3cccc(Br)c3)c12,11.8 µM (active)
3,CNC(=O)c1ccc(C)c(-n2c(C)cc(OCc3ccc(F)cc3F)c(Br)c2=O)c1,18.7 µM (active)
4,COc1ccccc1[C@H](c1cccc2ccccc12)[C@@](C)(C#N)C(=O)N1CCC(c2cccc(C(F)(F)F)c2)CC1,11.8 µM (active)
5,COc1cc(F)c(F)c(Nc2ccc(I)cc2F)c1NS(=O)(=O)C1(C[C@H](O)CO)CC1,2.64 µM (active)
6,N#Cc1ccc(C(c2ccc(C#N)cc2)n2cncn2)cc1,11.8 µM (active)
7,CC(C)(Sc1ccc(CCN(CCCCC2CCCCC2)C(=O)NC2CCCCC2)cc1)C(=O)O,18.7 µM (active)
8,NC[C@H](O)c1ccc(O)c(O)c1,23.5 µM (active)
9,CCCc1nn(C)c2c(=O)[nH]c(-c3cc(S(=O)(=O)N4CCN(C)CC4)ccc3OCC)nc12,23.5 µM (active)
10,Nc1nc2ccc(OC(F)(F)F)cc2s1,23.5 µM (active)
11,O=C1CCC(N2C(=O)c3ccccc3C2=O)C(=O)N1 (centres undefined),2.96 µM (active)
12,Cc1cc([C@@H](C)Nc2ccccc2C(=O)O)c2nc(N3CCOCC3)cc(=O)n2c1,19.1 µM (active)
13,Cc1cc2c(C(C)C)c(O)c(O)c(C=O)c2c(O)c1-c1c(C)cc2c(C(C)C)c(O)c(O)c(C=O)c2c1O,18.7 µM (active)
14,Cc1cc2c(F)c(Oc3ncnn4cc(OC[C@@H](C)O)c(C)c34)ccc2[nH]1,2.09 µM (active)
